Reference: the antibiotic and cytotoxicity screens of Wong et al. (2023)
Among all 39,000 compounds or so, about 3,300 (8.5%) were called active. For the sample, actives were picked, then their nearest neighbours and some compounds at random.

test system: HepG2; assay: cytotoxicity call (relative viability < 0.9); settings: 10 µM

Structure (SMILES)	cytotoxicity call
C[C@@H]1CN([C@@H](C)CO)C(=O)c2cc(NC(=O)Nc3ccc4c(c3)OCO4)ccc2O[C@@H](C)CCCCO[C@@H]1CN(C)Cc1ccc(C(F)(F)F)cc1	inactive
COc1ccc(S(=O)(=O)Nc2ccc3c(c2)C(=O)N([C@@H](C)CO)C[C@@H](C)[C@H](CN(C)C(=O)C2CCCCC2)OCCCC[C@H](C)O3)cc1	inactive
C=CCN1C(=O)[C@@]2(O[C@@H](CCO)[C@H]([Si](C)(C)c3ccc(OC)cc3)[C@H]2C)c2cc(N3C(=O)c4cccc5cccc3c45)ccc21	active
C[C@@H]1CN([C@@H](C)CO)C(=O)Cc2cc(NC(=O)Nc3ccccc3)ccc2O[C@H]1CN(C)S(=O)(=O)c1cn(C)cn1	inactive
CO[C@H]1CN(C)C(=O)c2cc(NC(=O)Nc3ccccc3F)ccc2OC[C@@H](C)N(Cc2ccccc2C(=O)O)C[C@H]1C	inactive
N=C(N)NCCCCNC(=N)N.O=S(=O)(O)O	inactive
Cc1ccc(Cc2nc(-c3ccc(Cl)cc3)cs2)cc1	active
Cc1cccc(S(=O)(=O)N2C[C@H](O)COC[C@@H]3O[C@@H](CC(=O)NCc4ccncn4)CC[C@H]32)c1	inactive
Cc1ccc(-c2ccc3c(c2)O[C@@H](CN(C)C(=O)Nc2ccc(C(F)(F)F)cc2)[C@@H](C)CN([C@@H](C)CO)S3(=O)=O)cc1	inactive
COc1ccc(S(=O)(=O)N(C)C[C@@H]2OCCCC[C@@H](C)Oc3ccc(NS(C)(=O)=O)cc3C(=O)N([C@H](C)CO)C[C@H]2C)cc1	inactive
C[C@@H]1CN([C@H](C)CO)C(=O)c2cc(C#Cc3cccnc3)cnc2O[C@H]1CN(C)S(=O)(=O)c1ccccc1F	inactive
COc1ccccc1CN1C(=O)c2ccccc2[C@](Cc2ccccc2I)(C(=O)NC2CC2)[C@@H]1c1ccc(CO)cc1	active
CCn1cc(C(=O)O)c(=O)c2cc(F)c(N3CCNC(C)C3)c(F)c21.Cl (stereo not drawn)	inactive
Cc1ccc(S(=O)(=O)Nc2cccc3c2O[C@H](CN(C)Cc2ccc(Oc4ccccc4)cc2)[C@@H](C)CN([C@H](C)CO)C3=O)cc1	inactive
